{"source": "the OligoGym collection"}
{"biological_target": "PGLYRP2", "test": "pooled miR-30 sensor sort-seq; sequence = guide strand", "settings": "shRNA"}
{"sequence": "TTGGCTCATGCACTGAAGCTGG", "sensor-assay potency score (higher = more potent)": -0.819}
{"sequence": "ATCTCTTAGAGACACTCCTGGC", "sensor-assay potency score (higher = more potent)": -0.911}
{"sequence": "TAGTCTCCAAGGATGACCCCAT", "sensor-assay potency score (higher = more potent)": -0.15}
{"sequence": "TTTTGTAGCATCTGGAGTGTTG", "sensor-assay potency score (higher = more potent)": -0.0388}
{"sequence": "TAGCAATCCGAGTAGGATCCAG", "sensor-assay potency score (higher = more potent)": -0.509}
{"sequence": "TTGGACATCTGGACAGCCTTTT", "sensor-assay potency score (higher = more potent)": -0.831}
{"sequence": "TTAACAGAGATGCCTTGGGGTC", "sensor-assay potency score (higher = more potent)": -1.41}
{"sequence": "TTCTCGTACGTCATGTCGGGCC", "sensor-assay potency score (higher = more potent)": -0.387}
{"sequence": "TCGTACACGTAGCCGTCCGAGC", "sensor-assay potency score (higher = more potent)": -1.66}
{"sequence": "ATCTGCAGTGGTGACATCTGGA", "sensor-assay potency score (higher = more potent)": -0.549}
{"biological_target": "PGR", "test": "pooled miR-30 sensor sort-seq; sequence = guide strand", "settings": "shRNA"}
{"sequence": "TAACTTCAGACATCATTTCTGG", "sensor-assay potency score (higher = more potent)": -0.00174}
{"sequence": "TTGATTAAGACTTGTCAGCAAA", "sensor-assay potency score (higher = more potent)": -0.954}
{"sequence": "TAGTTGATTAAGACTTGTCAGC", "sensor-assay potency score (higher = more potent)": -0.703}
{"sequence": "TTGACTTCGTAGCCCTTCCAAA", "sensor-assay potency score (higher = more potent)": -1.29}
{"sequence": "TTCTTGGCTAACTTGAAGCTTG", "sensor-assay potency score (higher = more potent)": -0.748}
{"sequence": "TTCGTCTTCCAGCAGCTGCCGA", "sensor-assay potency score (higher = more potent)": -0.877}
{"sequence": "TTGAAGCTTGACAAACTCCTGT", "sensor-assay potency score (higher = more potent)": 0.608}
{"sequence": "TCAACTGTATGTCTTGACCTGG", "sensor-assay potency score (higher = more potent)": -0.016}
{"sequence": "TGTAAGTTGATAGAAACGCTGT", "sensor-assay potency score (higher = more potent)": 0.269}
{"sequence": "TTGTGTTGTCATGTCCTGCATA", "sensor-assay potency score (higher = more potent)": -0.728}
{"sequence": "TAAGTTGATAGAAACGCTGTGA", "sensor-assay potency score (higher = more potent)": 0.39}
{"sequence": "TTGTTTGACAAGATCATGCAAG", "sensor-assay potency score (higher = more potent)": -0.044}
